The test system of assay [1] is Wnt5a (protein binding on small-molecule microarray). The assay is described as follows: small molecules binding Wnt5a protein – biophysical, small-molecule microarray, 635/667 nm fluorescence, primary screen (AID 1142).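 Also: fluorescence read at 667 nm with signal to noise per printed feature.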 To be noted: 635 nm fluorescence, higher = more signal.
Assay [2] is described as follows: ATP-based viability of Huh7 replicon cells – cell-based, CellTiter-Glo luminescence, basal, 48 h, cytotoxicity control for HCV replication inhibitor project, primary screen (AID 1143).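 Also: Huh7 hepatoma cells carrying a hepatitis C replication reporter with no stimulus; test concentration not given here.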 Particulars: higher = more signal, called active from +8 up or from −8 down. On the technique in general: Replicon systems follow genome replication, usually without infectious particles.

The nature of assay [3]: Pseudomonas biofilm growth suppression – PAO1 strain, BacTiter-Glo luminescence, LB-PBS, primary screen (AID 1144). To be noted: P. aeruginosa PAO1 biofilm, 12 h, higher = more signal.
A short description of assay [4]: basal CRE-LacZ reporter activity in PC12 – cell-based, unstimulated, primary screen (AID 1145). To be noted: no forskolin, luminescence, 4.5 h, higher = more signal, called active from +8 up or from −8 down.
Assay [5] can be described thus: forskolin-driven CRE-LacZ activity in PC12 – cell-based, CRE-LacZ reporter, forskolin-stimulated, primary screen (AID 1146).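 Also: PC12 cells with 6xCRE LacZ reporter stimulated by forskolin 10 µM; beta-galactosidase reporter signal reflecting CREB driven transcription.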 To be noted: luminescence, 4.5 h, higher = more signal, called active from +8 up or from −8 down.
Assay [6] concerns the target Streptavidin (Streptomyces avidinii) (UniProt P22629). Kind of assay: compounds binding control protein streptavidin – biophysical, small-molecule microarray, 635/667 nm fluorescence, artefact control for SMM compound annotation, primary screen (AID 1147).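 Also: signal reflects streptavidin binding to arrayed compounds as a control protein.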 To be noted: higher = more signal.
Assay [7] is described as follows: probe aInhba binding on compound microarray – biochemical, small-molecule microarray, 635/667 nm fluorescence, primary screen (AID 1148).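 Also: score merges 667nm spot fluorescence with signal-to-noise for antibody binding to printed compounds.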 To be noted: higher = more signal.
Assay [8] addresses Torsin-1A (Homo sapiens) (UniProt O14656). The assay is described as follows: TOR1A wild-type binding on microarray – cell lysate, small-molecule microarray, lysate, 635/667 nm, primary screen (AID 1149). To be noted: COS7 hTOR1A-WT lysate, 635 nm fluorescence, higher = more signal.
Assay [9] shares this target. Kind of assay: torsin A mutant lysate binding on microarrays – cell lysate, small-molecule microarray, COS7 lysate, 635/667 nm fluorescence, primary screen (AID 1150).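 Also: score pools 667 nm emission and signal to noise measuring lysate protein binding.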 To be noted: COS7 hTOR1A mutant lysate, 635 nm fluorescence, higher = more signal.
The subject of assay [10] is Sonic hedgehog protein (Shh). Kind of assay: Sonic hedgehog microarray binding compounds – biochemical, small-molecule microarray, 635/667 nm fluorescence, primary screen (AID 1151).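 Also: Shh protein binding to compounds spotted on small-molecule microarray slides; score combines spot fluorescence intensity with signal-to-noise across triplicate slides.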 To be noted: 635 nm fluorescence, higher = more signal.

Active and inactive are the calls of the source. Unless noted, no rule for the calls is given here.

Chain of Streptavidin (Streptomyces avidinii) (P22629 whole entry, looked up): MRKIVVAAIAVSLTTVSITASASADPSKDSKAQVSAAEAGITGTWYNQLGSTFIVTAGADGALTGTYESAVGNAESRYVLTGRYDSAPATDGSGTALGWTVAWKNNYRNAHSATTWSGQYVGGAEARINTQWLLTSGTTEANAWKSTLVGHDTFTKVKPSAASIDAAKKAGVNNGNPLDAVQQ
Chain of Torsin-1A (Homo sapiens) (O14656 whole entry, looked up): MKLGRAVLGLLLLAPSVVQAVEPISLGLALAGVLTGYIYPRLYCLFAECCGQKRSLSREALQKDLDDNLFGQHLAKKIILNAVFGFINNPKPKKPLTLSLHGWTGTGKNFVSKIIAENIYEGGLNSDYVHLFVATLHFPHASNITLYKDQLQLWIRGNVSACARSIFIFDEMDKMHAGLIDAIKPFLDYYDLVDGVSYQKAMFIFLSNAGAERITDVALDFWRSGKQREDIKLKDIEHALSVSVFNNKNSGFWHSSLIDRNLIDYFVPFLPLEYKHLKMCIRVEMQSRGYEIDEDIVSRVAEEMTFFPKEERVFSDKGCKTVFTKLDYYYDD

Consider `COc1ccc([Si](C)(C)[C@@H]2[C@@H](CC(=O)N3Cc4ccccc4C[C@H]3CO)O[C@]3(C(=O)N(Cc4ccc(N5CCC5=O)cc4)c4ccccc43)[C@H]2C)cc1`, for which the composite z-score in [1] is 0.159; in assay [6] it was 0.673; in assay [7], -0.167; in [8], -0.191; in assay [9] it was 0.585; in [10] it was 1.74. Also, the z-score in assay [2] was -3.32 (inactive); in [3], -1.1 (inactive); in assay [4] it was 0.409 (inactive); in assay [5], -0.448 (inactive).
On to `C=CCNC(=O)[C@H]1[C@@H]2C(=O)O[C@@H](c3ccccc3)[C@@H](c3ccccc3)N2[C@@H](c2ccc(O)cc2)[C@]12C(=O)N(C(=O)OCCOC)c1ccc(C#CCC(C(=O)OC)C(=O)OC)cc12`, for which the composite z-score in assay [1] was 0.027; in assay [6], 0.663; in assay [7], -0.0221; in [8] it was 0.757; in [9] it was 0.283; in [10], 1.75. Besides, the z-score in assay [2] was -2.96 (inactive); in assay [3], 0.102 (inactive); in assay [4], 0.0653 (inactive); in assay [5], 0.141 (inactive).
Take `CCOC(=O)C1=C[C@@H](C(C)(C)C)N(S(=O)(=O)c2ccc(C)cc2)[C@H]1c1cccc(Cl)c1`: the composite z-score in assay [1] stood at 0.37; in assay [6] it was 1.37; in [7] it was 0.18; in assay [8], 0.224; in assay [9], 0.695; in assay [10], 0.163. Moreover, the z-score in [2] was -4.84 (inactive); in [3], 1.52 (inactive); in assay [4], 0.0798 (inactive); in [5], -0.651 (inactive).
In the case of `[N-]=[N+]=NCc1ccccc1C[C@@]1(C(=O)N2CCCCC2)N=C(c2ccc(OCCCO)cc2)O[C@@H]1c1ccccc1CN=[N+]=[N-]`, the composite z-score in assay [1] was 0.599; in assay [6], 0.721; in assay [7], 0.153; in assay [8], 0.362; in assay [9], -0.0699; in [10], -0.306. Moreover, the z-score in assay [2] was -4.29 (inactive); in assay [3], 0.87 (inactive); in assay [4], -0.114 (inactive); in assay [5], 0.872 (inactive).
On to `C=CC1c2cc(O)c(OC)cc2CCN1Cc1ccc([N+](=O)[O-])o1` (stereo not given), for which the composite z-score in assay [1] is 0.17; in assay [6], 0.39; in [7], 0.027; in [8], -0.17; in [9], 0.745; in [10] it was -0.873. Moreover, the z-score in assay [2] is -0.244 (inactive); in assay [3], 1.47 (inactive); in [4], -0.321 (inactive); in assay [5], -0.625 (inactive).
Regarding `O=C(O)[C@H]1C[C@H]2C(=O)N[C@@H](Cc3ccccc3)C(=O)N2[C@H]1c1cccc(OCCO)c1`, the composite z-score turned out to be 0.223 in [1]; 0.105 in assay [6]; 0.0663 in assay [7]; 1.42 in [8]; 1.71 in [9]; 1.9 in [10]. The z-score in [2] is -0.6 (inactive); in assay [3], 0.28 (inactive); in [4], 1.23 (inactive); in assay [5], -0.178 (inactive).
`C=CCN1C(=O)[C@@]2(O[C@@H](CCO)[C@H]([Si](C)(C)c3ccc(OC)cc3)[C@H]2C)c2cc(N3CCOC3=O)ccc21`: the composite z-score in [1] is -0.0317; in assay [6] it was 0.0828; in assay [7], -0.0695; in assay [8], -0.0921; in assay [9] it was 0.543; in assay [10] it was -0.285. For the same compound, the z-score in [2] was -7.42 (inactive); in assay [3], -0.202 (inactive); in [4], 6.34 (inactive); in assay [5] it was -3.56 (inactive).
Consider `COc1ccc(C(O)C2C=CC3C(=O)N(c4ccccc4)C(=O)C3N2Nc2ccccc2F)cc1` (stereo not given), for which the composite z-score is 0.0178 in assay [1]; 0.316 in [6]; 1.52 in assay [7]; 0.216 in assay [8]; 0.732 in assay [9]; 0.379 in assay [10]. Further, the z-score in [2] is -0.0475 (inactive); in [3], -0.749 (inactive); in [4], -0.228 (inactive); in assay [5], 0.604 (inactive).
Regarding `COCCOC(=O)N1C(=O)[C@@]2(c3cc(C#Cc4ccc(OC)cc4)ccc31)[C@H](c1ccc(OCCO)cc1)N1[C@H](c3ccccc3)[C@H](c3ccccc3)OC(=O)[C@H]1[C@@H]2C(=O)Nc1nc2ccccc2s1`, the composite z-score was 0.144 in assay [1]; 1.19 in assay [6]; 0.164 in [7]; 0.29 in assay [8]; 0.461 in assay [9]; 0.691 in [10]. For the same compound, the z-score in assay [2] was -1.1 (inactive); in assay [3], 0.408 (inactive); in assay [4], 0.272 (inactive); in assay [5], -0.175 (inactive).
Consider `CCCNC(=O)[C@@]1(C)c2ccccc2C(=O)N(Cc2ccccc2)[C@H]1c1ccc(CO)cc1`, for which the composite z-score in assay [1] was -0.15; in [6] it was -1; in [7], 0.101; in assay [8], -0.102; in assay [9], -1.96; in assay [10], -0.203. The z-score was -0.535 (inactive) in assay [2], 0.62 (inactive) in assay [3], 0.0924 (inactive) in assay [4] and -0.163 (inactive) in [5].
Regarding `C=C[C@@H](C)[C@H](O)c1ccc(OCCO)cc1`, the composite z-score is -0.872 in assay [1]; -1.83 in assay [6]; -0.263 in assay [7]; -3.14 in assay [8]; -1.86 in [9]; -0.509 in [10]. Further, the z-score in assay [2] is -0.104 (inactive); in assay [3] it was -0.307 (inactive); in [4], 0.166 (inactive); in assay [5], -0.049 (inactive).
Take `C=C(COC)/C(=C/C[C@@H](OC(=O)c1ccncc1)c1ccccc1OCCO)c1cc(C(=O)OC)ccc1OC`: the composite z-score in assay [1] is -0.146; in [6], -0.409; in [7], -0.0762; in assay [8], 0.758; in assay [9] it was -0.103; in assay [10], 0.249. Also, the z-score in assay [2] was -1.88 (inactive); in assay [3] it was 0.454 (inactive); in [4] it was 14.7 (active); in assay [5], 3.84 (inactive).
For the compound `COCCOC(=O)N1C(=O)[C@@]2(c3cc(C#CCC(C(=O)OC)C(=O)OC)ccc31)[C@H](c1ccc(O)cc1)N1[C@H](c3ccccc3)[C@H](c3ccccc3)OC(=O)[C@H]1[C@@H]2C(=O)NC[C@H](O)c1ccccc1`, the composite z-score in [1] is 0.295; in assay [6], 1.7; in assay [7], -0.0774; in assay [8] it was 0.941; in assay [9], 0.468; in [10] it was 0.49. Further, the z-score in assay [2] was -2.04 (inactive); in assay [3] it was -0.0824 (inactive); in assay [4], -0.231 (inactive); in assay [5] it was -0.196 (inactive).
In the case of `CCN(CC)c1ccc(N2CC=CC34O[C@@H]5/C=C\CCC(C)OC(=O)C5[C@H]3C(=O)N(C(C)CO)[C@@H]4C2=O)cc1` (stereo not given in full), the composite z-score in assay [1] was -0.0075; in assay [6] it was -0.417; in assay [7], -0.0986; in assay [8], -0.0697; in [9], -0.116; in assay [10], 0.808. In addition, the z-score is 0.269 (inactive) in assay [2], 0.515 (inactive) in assay [3], 0.87 (inactive) in assay [4] and 0.46 (inactive) in assay [5].
Take `CC(C)C[C@@H]1NC(=O)CNC(=O)[C@@]23C(=O)N[C@@H](Cc4ccccc4)C2[C@H](C)[C@@]2(C)O[C@H]2C3/C=C/C/C=C\CNC1=O` (stereo not given in full): the composite z-score in assay [1] is 0.184; in [6] it was -0.0691; in assay [7] it was -0.0494; in assay [8], 1.09; in [9] it was -0.134; in assay [10] it was 1.5. Also, the z-score in assay [2] is 0.0431 (inactive); in assay [3], -0.826 (inactive); in assay [4] it was -0.417 (inactive); in [5] it was 0.297 (inactive).

For the origin of these results see PubChem BioAssay.
